# Reference: PubChem BioAssay (Tox21)
# Several values for one entry are separate records, joined by “and”; a condition that tells them apart may be missing. Equal values may be shown once. Records with an inconclusive call do not appear. Where a call stands in place of a potency, no number is given. The source holds several records for some structures; these can differ, active in one and inactive in another. Activity calls are given as the source filed them. Unless noted, calls come from the whole dose curve.
# Assays:
# [1] = target: Acetylcholinesterase (Homo sapiens) (UniProt P22303); assay: Acetylcholinesterase (AChE) small molecule antagonists: colormetric cell-based qHTS assay (AID 1347395); conditions: SH-SY5Y cells AChE activity, colorimetric (Ellman); series mostly up to 115 µM; note: nearly all actives have a fitted effect of over 30% in size; note: potency is the fitted concentration of half-maximal effect
# Method in brief: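 SH-SY5Y cells attached overnight, exposed to compound 30 min at 37 C, then given DTNB/acetylthiocholine; after 90 min at 37 C, colorimetric thiocholine read gives cellular AChE activity.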
# [2] = target: Acetylcholinesterase (Homo sapiens) (UniProt P22303); assay: Acetylcholinesterase (AChE) small molecule antagonists: enzyme-based qHTS assay (AID 1347397); conditions: Potency: AChE enzyme activity inhibition; outcome: AChE enzyme activity inhibition; series mostly up to 115 µM; note: nearly all actives have a fitted effect of over 55% in size; note: potency is the fitted concentration of half-maximal effect
# Method in brief: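 rhAChE 50 mU/mL (dispensed) + cpd or DMSO, 30 min RT; add DTNB/acetylthiocholine cocktail, 10 min RT; colorimetric thiocholine readout. qHTS, 1536-well format.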
# [3] = target: Acetylcholinesterase (Homo sapiens) (UniProt P22303); assay: Acetylcholinesterase (AChE) small molecule antagonists: fluorescence cell-based qHTS assay (AID 1347398); conditions: SH-SY5Y cells; Potency: AChE activity; outcome: AChE activity; series mostly up to 115 µM; note: nearly all actives have a fitted effect of over 50% in size; note: potency is the fitted concentration of half-maximal effect
# Method in brief: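 Read-out is Thiolite Green fluorescence at Ex/Em = 490/520 nm, formed by reaction with thiocholine released when cellular AChE in SH-SY5Y cells hydrolyzes acetylthiocholine. Compounds were preincubated 30 min at 37 C before substrate.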
# [4] = target: Acetylcholinesterase (Homo sapiens) (UniProt P22303); assay: Acetylcholinesterase (AChE) small molecule antagonists: enzyme-based qHTS assay with human liver microsomes (AID 1347399); conditions: Potency: qHTS inhibition; outcome: qHTS inhibition; series mostly up to 115 µM; note: nearly all actives have a fitted effect of over 60% in size
# Method in brief: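 Recombinant human AChE (50 mU/mL in the enzyme mix) and human liver microsomes (0.25 mg/mL final) were preincubated with compound and NADPH (0.25 mg/mL final) for 30 min at 37 C. Acetylthiocholine/DTNB was then added; thiocholine was read colorimetrically after 10 min at room temperature.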
# [5] = qHTS assay for small molecule agonists of the p53 signaling pathway (AID 651631); conditions: HCT-116 p53RE-bla reporter, beta-lactamase FRET ratio, 16 h; series mostly up to 73.3 µM; note: nearly all actives have a fitted effect of over 15% in size
# Method in brief: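 HCT-116 cells carrying a beta-lactamase reporter under p53 response elements were dosed with compound for 16 h at 37 °C. LiveBLAzer B/G FRET substrate was then added for 2 h at room temperature, and fluorescence intensity was read to detect pathway agonism.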
# [6] = target: Aromatase (Homo sapiens) (UniProt P11511); assay: qHTS assay to identify aromatase inhibitors (AID 743083; active = well fitted curve in the direction sought with a large enough effect in the repeat runs; an effect the other way counts as inactive or inconclusive; note: nearly all actives have a fitted effect of over 55% in size; note: potency is the fitted concentration of half-maximal effect); conditions: MCF-7 aro ERE, testosterone-driven ERE luciferase, 24 h; series mostly up to 70.3 µM
# [7] = target: Aryl hydrocarbon receptor (Homo sapiens) (UniProt P35869); assay: qHTS assay to identify small molecule that activate the aryl hydrocarbon receptor (AhR) signaling pathway (AID 743085; active = well fitted curve in the direction sought with a large enough effect in the repeat runs; an effect the other way counts as inactive or inconclusive;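 note: HG2L7.5c1 human HepG2 liver cells with stably integrated DRE-driven firefly reporter; nearly all actives have a fitted effect of over 15% in size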); conditions: HepG2 AhR-luc (HG2L7.5c1), luciferase, 24 h; series mostly up to 70.3 µM
# Method in brief: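 HepG2 cells stably carrying a 20-DRE firefly luciferase reporter (HG2L7.5c1) treated with compound for 24 hr at 37C. Luciferase read by ONE-Glo luminescence, with CellTiter-Fluor viability read first.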
# Chain of Acetylcholinesterase (Homo sapiens) (P22303 whole entry, looked up): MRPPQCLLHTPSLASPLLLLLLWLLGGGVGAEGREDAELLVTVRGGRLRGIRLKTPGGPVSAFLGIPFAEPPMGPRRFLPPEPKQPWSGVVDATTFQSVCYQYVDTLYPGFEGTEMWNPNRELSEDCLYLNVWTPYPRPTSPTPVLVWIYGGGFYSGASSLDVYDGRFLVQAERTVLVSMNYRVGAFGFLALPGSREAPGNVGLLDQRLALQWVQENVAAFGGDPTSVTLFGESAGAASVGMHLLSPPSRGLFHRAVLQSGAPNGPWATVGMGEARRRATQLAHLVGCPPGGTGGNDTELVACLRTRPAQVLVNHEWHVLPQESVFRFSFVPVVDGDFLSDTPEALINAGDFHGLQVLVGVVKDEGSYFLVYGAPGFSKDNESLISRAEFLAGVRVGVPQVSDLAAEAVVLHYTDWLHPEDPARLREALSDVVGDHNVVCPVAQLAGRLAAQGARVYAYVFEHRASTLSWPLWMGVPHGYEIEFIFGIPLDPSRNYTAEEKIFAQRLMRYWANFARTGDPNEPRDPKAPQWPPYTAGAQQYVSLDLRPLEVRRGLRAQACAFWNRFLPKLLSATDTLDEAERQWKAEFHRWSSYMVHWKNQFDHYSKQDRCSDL
# Chain of Aromatase (Homo sapiens) (P11511 whole entry, looked up): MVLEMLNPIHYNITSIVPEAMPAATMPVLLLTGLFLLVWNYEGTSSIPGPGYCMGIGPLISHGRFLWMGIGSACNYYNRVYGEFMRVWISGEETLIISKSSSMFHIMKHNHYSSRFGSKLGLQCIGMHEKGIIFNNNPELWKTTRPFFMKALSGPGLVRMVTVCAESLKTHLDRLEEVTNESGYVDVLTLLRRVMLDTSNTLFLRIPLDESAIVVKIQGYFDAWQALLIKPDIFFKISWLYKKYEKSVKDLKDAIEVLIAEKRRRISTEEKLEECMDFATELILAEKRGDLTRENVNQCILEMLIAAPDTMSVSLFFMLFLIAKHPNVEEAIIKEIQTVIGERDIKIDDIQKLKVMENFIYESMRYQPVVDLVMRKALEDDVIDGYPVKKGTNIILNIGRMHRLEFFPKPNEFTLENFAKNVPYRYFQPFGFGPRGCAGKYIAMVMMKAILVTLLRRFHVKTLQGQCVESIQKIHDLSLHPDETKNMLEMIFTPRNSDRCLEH
# Chain of Aryl hydrocarbon receptor (Homo sapiens) (P35869 whole entry, looked up): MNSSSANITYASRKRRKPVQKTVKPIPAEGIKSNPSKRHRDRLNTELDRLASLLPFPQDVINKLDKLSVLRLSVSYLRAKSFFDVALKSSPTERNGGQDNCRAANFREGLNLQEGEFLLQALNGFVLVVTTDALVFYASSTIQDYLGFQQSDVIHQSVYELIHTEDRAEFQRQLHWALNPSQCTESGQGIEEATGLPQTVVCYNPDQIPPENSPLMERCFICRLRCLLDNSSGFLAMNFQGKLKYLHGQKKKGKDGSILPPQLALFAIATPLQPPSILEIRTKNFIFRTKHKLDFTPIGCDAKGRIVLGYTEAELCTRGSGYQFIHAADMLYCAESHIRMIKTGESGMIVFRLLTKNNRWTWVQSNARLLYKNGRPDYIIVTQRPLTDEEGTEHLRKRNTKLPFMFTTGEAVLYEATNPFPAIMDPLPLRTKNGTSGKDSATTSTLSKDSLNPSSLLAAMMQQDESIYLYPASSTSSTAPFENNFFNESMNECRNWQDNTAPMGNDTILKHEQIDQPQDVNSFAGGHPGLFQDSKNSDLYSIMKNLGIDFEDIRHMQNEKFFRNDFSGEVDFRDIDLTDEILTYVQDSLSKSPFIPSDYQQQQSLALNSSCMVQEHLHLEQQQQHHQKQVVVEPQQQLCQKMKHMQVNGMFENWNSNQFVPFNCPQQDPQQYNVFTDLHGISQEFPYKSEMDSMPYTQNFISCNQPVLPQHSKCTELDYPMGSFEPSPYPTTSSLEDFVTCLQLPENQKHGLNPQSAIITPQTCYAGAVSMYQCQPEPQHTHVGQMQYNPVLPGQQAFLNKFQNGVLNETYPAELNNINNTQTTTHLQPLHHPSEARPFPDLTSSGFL
Compound,Potency [1],Potency [2],Potency [3],Potency [4],Potency [5],Potency [6],Potency [7]
c1ccc2ncccc2c1,inactive,inactive,inactive,inactive,–,–,–
OC(CCl)CCl,inactive,inactive,inactive,inactive,–,–,–
Brc1cc(Oc2cc(Br)c(Br)c(Br)c2Br)c(Br)c(Br)c1Br,inactive,inactive,inactive,inactive,–,–,–
O=C(c1ccccc1)c1ccc(O)c(O)c1O,inactive,inactive,inactive,inactive,–,–,–
O=S(=O)(O)c1ccc(N=Nc2c(O)ccc3cc(S(=O)(=O)O)ccc23)cc1,inactive,inactive,inactive,inactive,–,–,–
CC(C)(C)C1CCCCC1O (stereo not drawn),inactive,inactive,inactive,inactive,–,–,–
COC1=CC(=O)C[C@@H](C)[C@]12Oc1c(Cl)c(OC)cc(OC)c1C2=O,inactive,inactive,inactive,inactive,–,–,–
O=C1Cc2cc(Cl)ccc2N1,inactive,inactive,inactive,inactive,–,–,–
Cc1ccc([N+](=O)[O-])c(C)c1,inactive,inactive,inactive,inactive,inactive,inactive,inactive
C=Cc1c(C)c2cc3[nH]c(cc4nc(cc5nc(cc1[nH]2)C(C)=C5CCC(=O)O)C(CCC(=O)O)=C4C)c(C)c3C=C,inactive,inactive,inactive,inactive,–,–,–
CC(=O)c1ccc(S(=O)(=O)NC(=O)NC2CCCCC2)cc1,inactive,inactive,inactive,inactive,–,–,–
C[C@H]1[C@H](NC(=O)/C(=N/OC(C)(C)C(=O)O)c2csc(N)n2)C(=O)N1S(=O)(=O)O (stereo in doubt),inactive,inactive,inactive,inactive,–,–,–
C=C(C)C(=O)OCCCCCCCCCCCCC,inactive,inactive,inactive,inactive,–,–,–
CC(C)(C)c1cccc(C(C)(C)C)c1O,inactive,inactive,inactive,inactive,–,–,–
Cc1ccncc1,inactive,inactive,inactive,inactive,–,–,–
CCCCN1CCCC[C@H]1C(=O)Nc1c(C)cccc1C,inactive,inactive,inactive,inactive,–,–,–
O=S1(=O)CCCO1,inactive,inactive,inactive,inactive,–,–,–
Nc1nccs1,inactive,inactive,inactive,inactive,–,–,–
CC12CCC(C1)C(C)(C)C2O (stereo not drawn),inactive,inactive,inactive,inactive,–,–,–
Cc1cc(Br)ccc1NC(=O)CCl,inactive,inactive,inactive,inactive,–,–,–

Compound,Potency [1],Potency [2],Potency [3],Potency [4],Potency [5],Potency [6],Potency [7]
CC(=O)O[C@]1(C(C)=O)CC[C@H]2[C@@H]3C=C(Cl)C4=CC(=O)CC[C@]4(C)[C@H]3CC[C@@]21C,inactive,inactive,inactive,inactive,–,–,–
O=C(O)Cc1c[nH]c2ccccc12,inactive,inactive,inactive,inactive,–,–,–
CCCCCCCCSCC,inactive,inactive,–,inactive,–,–,–
CCCCC(CC)CCC(CC(C)C)OS(=O)(=O)O (stereo not drawn),inactive,inactive,inactive,inactive,–,–,–
CC(O)CC(C)O (stereo not drawn),inactive,inactive,inactive,inactive,–,–,–
CCC(C)C(C)=O (stereo not drawn),inactive,inactive,inactive,inactive,–,–,–
NC(N)=NS(=O)(=O)c1ccc(N)cc1,inactive,inactive,inactive,inactive,–,–,–
CCCCCCCCC(CCCCCC)C(=O)O (stereo not drawn),inactive,inactive,inactive,inactive,–,–,–
O=C1c2ccccc2C(=O)N1SC1CCCCC1,39.9 µM (active) and inactive,31.7 µM (active) and inactive,22.4 µM (active) and inactive,inactive,–,30.6 µM (active),–
CCc1ccc(C)cc1,inactive,inactive,inactive,inactive,–,–,–
COc1ccc(NC(=O)CC(C)=O)cc1,inactive,inactive,inactive,inactive,–,–,–
CC(=O)N[C@H]1[C@H]([C@H](O)[C@H](O)CO)OC(C(=O)O)=C[C@@H]1N=C(N)N,inactive,inactive,inactive,inactive,–,–,–
CCOC(=O)/C=C/C(=O)O,inactive,inactive,inactive,inactive,–,–,–
CC1=CC(C)C(C=O)C(C)C1 (stereo not drawn),inactive,inactive,inactive,inactive,–,–,–
CC/C=C\C/C=C\C/C=C\CCCCCCCC(=O)O,inactive,inactive,inactive,inactive,–,–,–
OCC1CC2CC1C1CCC(CO)C21 (stereo not drawn),inactive,inactive,inactive,inactive,–,–,–
COC(=O)c1ccccc1C(=O)O,inactive,–,inactive,inactive,–,–,–
NC=O,inactive,–,inactive,inactive,–,–,–
CC(=O)[C@H]1CC[C@H]2[C@@H]3CCC4=CC(=O)CC[C@]4(C)[C@H]3CC[C@]12C,39.7 µM (active) and 35.6 µM (active),–,28.1 µM (active) and 31.7 µM (active),inactive,–,–,–
Cc1cccnc1,–,inactive,inactive,inactive,–,–,–

Compound,Potency [1],Potency [2],Potency [3],Potency [4],Potency [5],Potency [6],Potency [7]
O=C(O)c1ccc(-n2nc(-c3ccccc3O)nc2-c2ccccc2O)cc1,inactive,–,inactive,inactive,–,–,–
c1ccc2c(c1)c1cccc3ccc4cccc2c4c31,inactive,–,inactive,inactive,–,–,–
COCCc1ccc(OCC2CO2)cc1 (stereo not drawn),inactive,–,inactive,inactive,–,–,–
CCOC(=O)c1ccc(C)cc1,inactive,–,inactive,inactive,–,–,–
O=C(O)c1ccccc1-n1cc(C(=O)O)c(=O)c2cc(Nc3c(F)cc(F)cc3Cl)c(Cl)cc21,inactive,–,inactive,inactive,–,–,–
CC(CN)CCCN (stereo not drawn),inactive,–,inactive,inactive,–,–,–
N[C@@H](CCC(=O)Nc1ccc([N+](=O)[O-])cc1)C(=O)O,inactive,–,inactive,inactive,–,–,–
OC1(c2ccc(Cl)c(C(F)(F)F)c2)CCN(CCCC(c2ccc(F)cc2)c2ccc(F)cc2)CC1,inactive,–,inactive,inactive,–,–,–
Cc1nn(C)c(Oc2ccccc2)c1/C=N/OCc1ccc(C(=O)OC(C)(C)C)cc1,–,inactive,inactive,inactive,–,–,–
CC(C)NCC(O)COc1ccc(COCCOC(C)C)cc1 (stereo not drawn),inactive,–,inactive,inactive,–,–,–
CCCC(C)CO (stereo not drawn),inactive,–,inactive,inactive,–,–,–
O=C1c2ccccc2C(=O)C1c1nc2ccccc2c(Br)c1O,inactive,–,inactive,inactive,–,–,–
CNCCCCOc1ccccc1Cc1ccccc1,inactive,–,inactive,inactive,–,–,–
CCn1cc(C(=O)O)c(=O)c2cnc(N3CCNCC3)nc21,inactive,–,inactive,inactive,–,–,–
FC(F)(F)c1cccc(Cl)c1,inactive,–,inactive,inactive,–,–,–
CCCCC(=O)O[C@]1(C(=O)CO)CC[C@H]2[C@@H]3CCC4=CC(=O)CC[C@]4(C)[C@H]3[C@@H](O)C[C@@]21C,inactive,–,inactive,inactive,–,–,–
O=C1O[C@H]([C@H](O)CO)C(O)=C1O,inactive,–,inactive,inactive,–,–,–
c1ccc2c(c1)ccc1ccccc12,inactive,–,inactive,inactive,–,–,–
